# Assays:
# Assay in all cases: DAPPL (digital affinity profiling via proximity ligation, sequencing); 10 mM Tris-HCl pH 7.5, 50 mM NaCl, 1 mM DTT, 4% glycerol, room temperature, 30 min; GST-TFs on glutathione beads, 16-mer random dsDNA library, 0.1% formaldehyde crosslink after washing; high values mean tight binding
# [1] = molecular target: T1, FEV (Homo sapiens, UniProt Q99581 1-238); settings: protein: recombinant; tags: N-terminal GST; dsDNA, one strand shown
# T1 sequence: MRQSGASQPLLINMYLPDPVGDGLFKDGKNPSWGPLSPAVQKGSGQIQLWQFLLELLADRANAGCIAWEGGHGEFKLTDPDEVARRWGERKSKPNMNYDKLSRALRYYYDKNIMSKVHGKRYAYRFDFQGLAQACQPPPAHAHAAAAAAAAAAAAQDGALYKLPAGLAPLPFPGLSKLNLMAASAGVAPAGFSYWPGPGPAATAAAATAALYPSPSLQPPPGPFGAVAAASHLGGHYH
# Outline: (§1)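 Binding signal is defined as a hexamer's read frequency for one factor over its frequency for the tag-only sample. To obtain reads, GST-fused human transcription factors were expressed in yeast, captured on glutathione beads, barcoded with DNA and pooled with that sample. Pools met 200 nmole of a 16-mer random double-stranded DNA library in Tris/NaCl/DTT/glycerol buffer for 30 min at room temperature before washing, 0.1% formaldehyde crosslinking, proximity ligation (BsaI/T4 ligase, 1 h, 37 °C), PCR and Illumina NextSeq500 sequencing.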
# [2] = molecular target: ETV5 (Homo sapiens, UniProt P41161 1-510); settings: protein: recombinant; tags: N-terminal GST; dsDNA, one strand shown
# Chain of ETV5 (P41161 whole entry): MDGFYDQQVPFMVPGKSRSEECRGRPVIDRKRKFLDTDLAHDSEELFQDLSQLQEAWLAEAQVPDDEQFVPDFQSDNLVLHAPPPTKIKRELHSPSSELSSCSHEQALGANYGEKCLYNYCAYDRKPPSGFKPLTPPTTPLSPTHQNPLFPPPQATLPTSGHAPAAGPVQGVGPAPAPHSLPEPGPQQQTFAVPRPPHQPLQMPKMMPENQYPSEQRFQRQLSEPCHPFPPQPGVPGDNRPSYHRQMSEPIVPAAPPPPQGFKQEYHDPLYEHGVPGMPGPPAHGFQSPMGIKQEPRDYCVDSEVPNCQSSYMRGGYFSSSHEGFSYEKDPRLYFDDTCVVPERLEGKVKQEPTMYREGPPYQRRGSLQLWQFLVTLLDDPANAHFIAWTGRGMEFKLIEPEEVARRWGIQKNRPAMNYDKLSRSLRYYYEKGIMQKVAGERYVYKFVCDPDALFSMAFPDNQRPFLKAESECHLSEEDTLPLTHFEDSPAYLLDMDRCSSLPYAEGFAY
# Outline: as §1
# [3] = molecular target: HSF1 (Homo sapiens, UniProt Q00613 1-529); settings: protein: recombinant; tags: N-terminal GST; chain copies: 3; dsDNA, one strand shown
# Chain of HSF1 (Q00613 whole entry): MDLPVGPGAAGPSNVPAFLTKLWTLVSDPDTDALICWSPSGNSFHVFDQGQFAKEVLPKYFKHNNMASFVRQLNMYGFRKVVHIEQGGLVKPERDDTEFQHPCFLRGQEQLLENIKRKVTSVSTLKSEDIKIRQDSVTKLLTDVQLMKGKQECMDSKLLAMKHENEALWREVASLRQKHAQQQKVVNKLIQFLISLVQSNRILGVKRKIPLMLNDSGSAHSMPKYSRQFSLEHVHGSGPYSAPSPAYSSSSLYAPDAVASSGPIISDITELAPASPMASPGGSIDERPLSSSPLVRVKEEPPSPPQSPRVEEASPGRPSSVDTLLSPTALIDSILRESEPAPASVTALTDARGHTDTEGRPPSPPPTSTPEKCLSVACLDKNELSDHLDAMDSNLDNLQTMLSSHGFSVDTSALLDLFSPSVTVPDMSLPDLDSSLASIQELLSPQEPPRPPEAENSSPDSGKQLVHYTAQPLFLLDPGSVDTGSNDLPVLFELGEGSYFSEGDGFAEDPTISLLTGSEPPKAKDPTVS
# Outline: as §1
# [4] = molecular target: T2, SPIC (Homo sapiens, UniProt Q8N5J4 1-248); settings: protein: recombinant; tags: N-terminal GST; dsDNA, one strand shown
# T2 sequence: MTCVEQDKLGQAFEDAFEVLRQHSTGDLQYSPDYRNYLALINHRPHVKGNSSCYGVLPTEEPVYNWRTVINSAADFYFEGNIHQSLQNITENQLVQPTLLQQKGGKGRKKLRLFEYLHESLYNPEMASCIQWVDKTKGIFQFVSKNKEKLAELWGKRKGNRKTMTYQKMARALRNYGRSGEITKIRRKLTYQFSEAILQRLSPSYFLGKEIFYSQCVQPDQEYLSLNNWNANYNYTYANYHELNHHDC
# Outline: as §1
# [5] = molecular target: ELF4 (Homo sapiens, UniProt Q99607 1-663); settings: protein: recombinant; tags: N-terminal GST; dsDNA, one strand shown
# Chain of ELF4 (Q99607 whole entry): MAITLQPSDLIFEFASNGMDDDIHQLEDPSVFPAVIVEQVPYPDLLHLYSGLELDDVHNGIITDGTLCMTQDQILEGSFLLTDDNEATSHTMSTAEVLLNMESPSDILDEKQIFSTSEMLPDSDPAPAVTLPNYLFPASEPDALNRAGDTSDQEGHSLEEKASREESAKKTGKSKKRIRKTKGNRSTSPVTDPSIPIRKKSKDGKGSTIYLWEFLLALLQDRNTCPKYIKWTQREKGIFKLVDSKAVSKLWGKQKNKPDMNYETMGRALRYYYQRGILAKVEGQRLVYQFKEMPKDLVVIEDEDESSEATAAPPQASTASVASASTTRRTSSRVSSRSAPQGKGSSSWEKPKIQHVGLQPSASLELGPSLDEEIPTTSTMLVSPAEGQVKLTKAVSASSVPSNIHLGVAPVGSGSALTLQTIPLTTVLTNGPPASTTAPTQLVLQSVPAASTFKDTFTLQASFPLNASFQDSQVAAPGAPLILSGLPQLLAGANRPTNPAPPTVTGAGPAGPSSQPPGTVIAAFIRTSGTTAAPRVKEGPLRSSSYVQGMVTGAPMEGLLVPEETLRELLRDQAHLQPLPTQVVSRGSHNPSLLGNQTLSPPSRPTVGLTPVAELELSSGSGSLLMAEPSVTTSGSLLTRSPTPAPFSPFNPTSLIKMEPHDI
# Outline: as §1
# [6] = molecular target: T3, ELK4 (Homo sapiens, UniProt P28324-2 1-405); settings: protein: recombinant; tags: N-terminal GST; dsDNA, one strand shown
# T3 sequence: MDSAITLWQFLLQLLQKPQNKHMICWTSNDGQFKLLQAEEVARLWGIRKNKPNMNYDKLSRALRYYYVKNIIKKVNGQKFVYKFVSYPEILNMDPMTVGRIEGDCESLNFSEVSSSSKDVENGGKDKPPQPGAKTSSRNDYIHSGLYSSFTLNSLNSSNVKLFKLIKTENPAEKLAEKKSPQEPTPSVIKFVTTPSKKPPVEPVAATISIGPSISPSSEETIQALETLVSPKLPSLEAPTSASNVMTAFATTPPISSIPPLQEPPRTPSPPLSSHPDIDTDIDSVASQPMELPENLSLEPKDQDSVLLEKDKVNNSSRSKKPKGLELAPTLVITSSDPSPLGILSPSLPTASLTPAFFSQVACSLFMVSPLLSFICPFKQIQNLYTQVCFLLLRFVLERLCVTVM
# Outline: as §1
# [7] = molecular target: T4, ETV2 (Homo sapiens, UniProt O00321 1-342); settings: protein: recombinant; tags: N-terminal GST; dsDNA, one strand shown
# T4 sequence: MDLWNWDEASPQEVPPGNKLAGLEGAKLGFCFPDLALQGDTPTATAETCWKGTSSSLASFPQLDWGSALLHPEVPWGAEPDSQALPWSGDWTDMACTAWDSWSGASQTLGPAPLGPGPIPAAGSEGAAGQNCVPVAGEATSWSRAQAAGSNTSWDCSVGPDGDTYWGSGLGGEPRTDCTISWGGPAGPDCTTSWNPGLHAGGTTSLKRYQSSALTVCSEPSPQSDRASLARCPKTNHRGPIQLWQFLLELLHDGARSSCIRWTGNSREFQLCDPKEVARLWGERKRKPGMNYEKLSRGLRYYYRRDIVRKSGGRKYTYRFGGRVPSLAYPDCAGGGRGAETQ
# Outline: as §1
# [8] = molecular target: T5, ELF3 (Homo sapiens, UniProt P78545 1-371); settings: protein: recombinant; tags: N-terminal GST; dsDNA, one strand shown
# T5 sequence: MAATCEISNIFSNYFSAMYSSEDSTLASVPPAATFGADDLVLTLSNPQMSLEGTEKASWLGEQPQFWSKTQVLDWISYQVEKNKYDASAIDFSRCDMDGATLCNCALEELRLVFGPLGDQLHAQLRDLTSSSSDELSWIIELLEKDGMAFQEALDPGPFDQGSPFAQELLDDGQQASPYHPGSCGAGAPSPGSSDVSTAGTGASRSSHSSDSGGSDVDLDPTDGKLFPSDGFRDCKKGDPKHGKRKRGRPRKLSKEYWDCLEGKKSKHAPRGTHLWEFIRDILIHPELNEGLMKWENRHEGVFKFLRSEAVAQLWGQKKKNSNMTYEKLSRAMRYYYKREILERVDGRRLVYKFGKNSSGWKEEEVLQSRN
# Outline: as §1
# [9] = molecular target: CRX (Homo sapiens, UniProt O43186 1-299); settings: protein: recombinant; tags: N-terminal GST; dsDNA, one strand shown
# Chain of CRX (O43186 whole entry): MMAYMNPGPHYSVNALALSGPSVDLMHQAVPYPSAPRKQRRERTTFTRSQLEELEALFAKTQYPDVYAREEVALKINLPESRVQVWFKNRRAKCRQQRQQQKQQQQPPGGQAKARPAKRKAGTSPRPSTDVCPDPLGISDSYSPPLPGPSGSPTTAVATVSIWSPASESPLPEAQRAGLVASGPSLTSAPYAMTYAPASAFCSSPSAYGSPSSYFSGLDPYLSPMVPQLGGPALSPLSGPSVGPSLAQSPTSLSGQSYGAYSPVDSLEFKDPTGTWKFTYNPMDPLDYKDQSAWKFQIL
# Outline: as §1
sequence,measurement,setting,value
CCTATA,binding signal,[1],"1.33 fold enrichment (6-mer frequency, TF over GST control)"
same,binding signal,[2],"1.31 fold enrichment (6-mer frequency, TF over GST control)"
same,binding signal,[3],"1.16 fold enrichment (6-mer frequency, TF over GST control)"
same,binding signal,[4],"1.35 fold enrichment (6-mer frequency, TF over GST control)"
same,binding signal,[5],"1.29 fold enrichment (6-mer frequency, TF over GST control)"
same,binding signal,[6],"1.4 fold enrichment (6-mer frequency, TF over GST control)"
same,binding signal,[7],"1.43 fold enrichment (6-mer frequency, TF over GST control)"
same,binding signal,[8],"1.15 fold enrichment (6-mer frequency, TF over GST control)"
same,binding signal,[9],"1.34 fold enrichment (6-mer frequency, TF over GST control)"
